Bioassay records: PubChem BioAssay, National Center for Advancing Translational Sciences (NCATS)
Hits are enriched below; roughly 11% of the tested compounds scored in any of these assays.
JMJD2A Tudor = JMJD2A Tudor domain (human) inhibition | Potency, µM (top dose mostly 114 µM), without a hit: at the highest dose activity change, negative = inhibition, hits mostly inhibitors | 4.4% of 390,000 active | O75164 | AlphaScreen JMJD2A-Tudor / H3K4me3 peptide binding; note: potency is the fitted concentration of half-maximal effect; % is set by controls: 0 for no effect and ±100 for the full control effect; nearly all actives have a fitted effect of over 50% in size
L3MBTL1 block = L3MBTL1 (human) inhibition | 0.66% of 230,000 active | AlphaScreen L3MBTL1–H3K9me1 peptide binding | Q9Y468 | Potency, µM (top dose mostly 57.1 µM), for the others: top-dose activity, negative = inhibition, most hits filed as inhibitors; note: potency is the fitted concentration of half-maximal effect; % is set by controls: 0 for no effect and ±100 for the full control effect; nearly all actives have a fitted effect of over 60% in size
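First, the protein-peptide complex forms for 30 min at room temperature (L3MBTL1 50 nM, biotinylated H3K9me1 peptide 75 nM). Next, compounds are pin-transferred and incubated 30 min. Finally, AlphaScreen beads are added and read after 30 min.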
PI5P4Ka inh = inhibitors of human PI5P4K alpha. P48426. PI5P4Kalpha enzyme, ADP-Glo luminescence, 60 min; stronger effect = lower value. max response, %. 1.2% of 330,000 active. AID 652105; active = max response of -50% or lower; inconclusive = between -30% and -50%; inactive = -30% or higher; note: value at the top dose of about 77 µM; % is set by controls: 0 for no effect and ±100 for the full control effect
Target sequence (P48426 whole entry, looked up): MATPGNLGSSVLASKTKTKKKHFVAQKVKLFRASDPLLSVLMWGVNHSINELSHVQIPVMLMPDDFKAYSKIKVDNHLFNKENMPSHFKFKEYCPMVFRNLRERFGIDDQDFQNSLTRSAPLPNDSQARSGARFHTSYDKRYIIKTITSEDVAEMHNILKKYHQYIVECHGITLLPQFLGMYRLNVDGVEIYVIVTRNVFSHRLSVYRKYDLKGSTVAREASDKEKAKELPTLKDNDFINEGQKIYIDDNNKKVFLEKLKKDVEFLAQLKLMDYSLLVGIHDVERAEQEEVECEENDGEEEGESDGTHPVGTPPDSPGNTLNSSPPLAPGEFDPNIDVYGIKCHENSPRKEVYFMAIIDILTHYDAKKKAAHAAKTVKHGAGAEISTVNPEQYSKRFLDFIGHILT
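Reactions run in 0.038 M HEPES pH 7.4, 0.28 mM EGTA, 0.1% CHAPS and 5% DMSO, with PI5P4Kalpha, substrate, compound and 5 microM ATP final, one hour at room temperature. Readout is ADP-Glo luminescence.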
G9a block = G9a (human) methyltransferase inhibition; G9a H3K9 monomethylation, AlphaScreen, 2 h; Q96KQ7; AID 504332; 8.8% of 350,000 active; Potency, µM (doses to about 102 µM), for inactives: top-dose activity, negative = inhibition, most hits filed as inhibitors; note: potency is the fitted concentration of half-maximal effect; % is set by controls: 0 for no effect and ±100 for the full control effect; nearly all actives have a fitted effect of over 75% in size
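Readings reflect AlphaScreen signal from monomethyl-H3K9 antibody detection. HMT at 20 nM; substrate b-H3K9 500 nM; cofactor SAM 20 uM; 2 h RT reaction; compounds tested as titrations in qHTS with 15 min preincubation.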
HP1b chromo inh = inhibitors of HP1-beta chromodomain binding to methylated histone tails | Potency, µM (highest dose often 114 µM), for the others: top-dose activity change, negative = inhibition, actives largely listed as inhibitors | P83916 | AlphaScreen HP1-beta / biotin-H3K9me3 peptide binding | 0.56% of 390,000 active; note: potency is the fitted concentration of half-maximal effect; nearly all actives have a fitted effect of over 70% in size
Target sequence (P83916 whole entry, looked up): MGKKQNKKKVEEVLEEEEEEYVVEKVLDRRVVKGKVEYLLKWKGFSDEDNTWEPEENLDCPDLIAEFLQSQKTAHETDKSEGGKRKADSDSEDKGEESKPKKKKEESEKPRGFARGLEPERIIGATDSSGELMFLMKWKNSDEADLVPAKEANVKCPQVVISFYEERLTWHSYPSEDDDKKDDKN
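Compound inhibition of the preformed complex between 50 nM HP1-beta and 50 nM biotinylated H3K9me3 peptide was read by AlphaScreen. Buffer was PBS pH 7.4 with 0.01% Tween-20. Incubations ran 30 min at room temperature, with 10 ug/mL donor/acceptor beads.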
BAZ2B inh = inhibitors of human BAZ2B bromodomain | AID 504333 | AlphaScreen BAZ2B-H3K14Ac peptide displacement | Q9UIF8 | 4.4% of 360,000 active | Potency, µM (highest dose often 114 µM), for the others: at the highest dose activity change, negative = inhibition, hits mostly inhibitors; note: potency is the fitted concentration of half-maximal effect; % is set by controls: 0 for no effect and ±100 for the full control effect; nearly all actives have a fitted effect of over 60% in size
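Protein-peptide AlphaScreen: BAZ2B 50 nM, b-H3K14Ac 50 nM, 1x PBS pH 7.4 + 0.01% Tween-20. Preincubation 30 min RT; cpd 30 min RT (top 110 uM); beads 20 min RT, light-protected.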
* hit, by the source's call; ? = inconclusive; nt = no result given; [ ] = dose if it differs, or a comment. Unless noted, calls come from the whole dose curve; as a rule, active = well fitted inhibition curve with a large enough effect; inconclusive = small, poorly fitted or top-dose-only effect; inactive = no such curve, though single readings can be large or run the other way.

SMILES | JMJD2A Tudor | L3MBTL1 block | PI5P4Ka inh | G9a block | HP1b chromo inh | BAZ2B inh
O=C(c1cc(-c2ccco2)nn1-c1cccc(Cl)c1)N1CCCCC1 | 25µM* | -26% | -82* | 3.2µM* | ? | ?
Nc1c(Cl)ncnc1N/N=C/c1ccc2ccccc2n1 | 89µM* | ? | -10 | ? | -36% | 13µM*
S=C(Nc1ccc(N2CCOCC2)cc1)Nc1ccc2snnc2c1 | ? | nt | 2 | 28µM* | -13% | -32%
COc1ccc(C(=O)N2CCC3(CCN(C)CC3)CC2)cc1 | nt | nt | nt | 15%[12.7 µM] | nt | nt
CC(=O)C1=C(O)C(=O)N(CCC(=O)O)C1c1ccccc1Cl (centres undefined) | 22µM* | nt | nt | 24%[12.7 µM] | -2% | ?
COc1ccc(C(=O)/C=C/c2cc(C(=O)O)cc3c2OCOC3)c(O)c1 | -17% | nt | -29 | ? | 9% | ?
COC(=O)c1ccc(Nc2ncnc3c2nc2n3CCCC2)cc1 | -15% | nt | nt | -39%[59 µM] | 24% | -7%
Cc1ccc(C=Nc2ccc(N(C)C)cc2)o1 | 45µM* | ? | nt | 1.3µM* | ? | nt
CCN(CC)C(=O)CSc1nnc(-c2ccccn2)n1-c1ccccc1OC | ? | nt | -3 | 16%[59 µM] | 45% | 89µM*
Cc1nc(-c2coc3cc(C)c(N=O)c(O)c3/c2=N\N)cs1 | -25% | nt | -7 | 50µM* | 20% | ?
O=S(=O)(c1ccccc1)N1CCN(S(=O)(=O)N2CCCCCC2)CC1 | -1% | nt | -8 | 26%[59 µM] | 32% | 2%
CC(NC(=O)c1ccc(S(=O)(=O)N(C)C)cc1)c1ccc(-n2ccnc2)cc1 (centres undefined) | -14% | nt | 0 | 2% | -3% | -34%
CCOc1ccccc1N1CCN(c2nc3ccccc3nc2C(C#N)C(=O)OC)CC1 (centres undefined) | -14% | -3% | -3 | nt | 7% | -38%
CCOC(=O)C1CCCN(C(=O)CCS(=O)(=O)c2cc3c(cc2Cl)NC(=O)CO3)C1 (centres undefined) | -7% | nt | nt | -23%[59 µM] | 12% | -9%
CCOc1cc(/C=N/Nc2nnc(C)n2N)ccc1O | -15% | nt | -1 | 25µM* | 18% | ?
COc1ccc(N(CC(=O)NC2CCCC2)C(=O)Cn2nnc(-c3ccc(OC)c(OC)c3)n2)cc1 | -10% | 7% | 4 | -3% | 21% | -20%
COc1cccc(C2CC(=O)Nc3c2c(=O)[nH]c2nc4ccccc4n32)c1 (centres undefined) | -15% | nt | nt | -4%[59 µM] | 22% | -20%
O=C(C1=C(O)C(=O)N(CCN2CCOCC2)C1c1ccc([N+](=O)[O-])cc1)c1cc2ccccc2o1 (centres undefined) | 3% | nt | 5 | 40µM* | 5% | -21%
COc1ccc2c(c1)c(=O)oc1cc(OCC(=O)N3CCCC(C)C3)ccc12 (centres undefined) | -24% | -5% | -11 | 0%[12.7 µM] | 13% | -1%
Cc1ccc(S(=O)(=O)N2CCC(C(=O)Nc3ccc(N4CCOCC4)cc3)CC2)cc1C | -5% | -1% | -2 | 16µM* | 26% | -2%
NC1=NC(=O)/C(=C/c2ccccc2OS(=O)(=O)c2ccccc2)S1 | -18% | -6% | -8 | ? | 20% | -9%
CC(=O)Nc1cc(-c2ccccc2)ccc1O | -5% | 29% | nt | 28µM* | 26% | 23%
COCCn1c(SCc2nc3sc(C(=O)OC)c(C)c3c(=O)[nH]2)nc2ccccc21 | -21% | -6% | -21 | ? | 26% | -13%
NNc1cc(C(=O)O)ccc1Cl | 25µM* | -8% | 14 | nt | ? | ?
CCOc1ccc(C(=O)NC(=S)Nc2cccnc2)cc1 | -7% | 0% | 4 | ? | 20% | -14%
SMILES | JMJD2A Tudor | L3MBTL1 block | PI5P4Ka inh | G9a block | HP1b chromo inh | BAZ2B inh
C=CCn1c(C)cc(C)c(C#N)c1=O | -14% | 3% | nt | 16% | 2% | ?
COc1ccc2c(c1)c(C(=O)CN1CCc3ccccc3C1)c(C)n2C | ? | -2% | -20 | 45µM* | 26% | -5%
COc1ccc([C@H]2CC(=O)C[C@@H](CCn3nnc4ccccc43)O2)cc1 | nt | nt | -1 | nt | nt | nt
COc1cc(NC(=O)Cn2c(=O)nc(-c3ccccc3F)c3cc(Cl)ccc32)cc(OC)c1 | -24% | nt | nt | -22%[59 µM] | 8% | -31%
COc1cccc(-n2c(SCc3cc(=O)oc4cc(O)c(O)cc34)nc3ccccc3c2=O)c1 | 40µM* | 32µM* | -61* | ? | ? | 35µM*
O=S(=O)(c1ccccc1)N1CCC(N2CCN(c3ccccc3)CC2)CC1 | nt | 0% | nt | -6%[59 µM] | nt | 6%
S=c1[nH]nc(COc2ccc(Cl)cc2)n1-c1ccc(Cl)cc1 | ? | -6%[2.29 µM] | 0 | 1%[0.501 µM] | -16% | ?
CC(S(=O)(=O)c1ccccc1)S(=O)(=O)c1ccccc1 | nt | nt | 6 | nt | nt | nt
CCNC(=S)N/N=C(\C)c1ccc2ccccc2c1 | nt | -27% | nt | ? | nt | 35µM*
C#CCOCCOCCOCCNc1nc(N2CCN(C(=O)[C@H](CC(N)=O)n3cc([C@@H](N)CC(N)=O)nn3)CC2)nc(N2CCN(C(=O)[C@H](CC(N)=O)n3cc([C@@H](N)CC(N)=O)nn3)CC2)n1 | 25µM* | -50% | -19 | nt | 41% | nt
COC(=O)c1ccc(/C=N/Nc2nc(-c3ccc(Cl)cc3Cl)cs2)cc1 | nt | 4% | nt | 50µM* | nt | -36%
O=C(c1ccc(CS(=O)c2ccccc2Cl)o1)N1CCN(c2ccccc2F)CC1 (centres undefined) | -8% | nt | nt | -1%[59 µM] | 51% | -32%
CCNC(=O)C1CCCN(Cc2ccc(OCc3ccccc3)cc2)CC1 (centres undefined) | nt | nt | 0 | nt | nt | nt
O=C(N=C1SCC(=O)N1c1ccccc1)c1ccco1 | -9% | nt | 2 | -2%[59 µM] | 42% | 6%
CCN1C(=O)[C@H]2[C@H]3CN=C(SCC4CC4)N3[C@@](Cc3ccccc3)(C(=O)OC)[C@H]2C1=O | 89µM* | 19% | -1 | nt | 9% | nt
Cc1ccc(NC(=O)c2cc(C)nc3ccccc23)cc1 | -7% | 5% | 3 | -5% | 14% | -16%
CCSc1nnc(NC(=O)c2ccc3ccccc3n2)s1 | -17% | 7% | -20 | -7%[2.33 µM] | 4% | 11%
COc1ccc(OC)c(-n2c3c(cc(-c4nc(-c5ccc(Cl)cc5)cs4)c2=O)C(=O)CC(C)(C)C3)c1 | 28% | nt | nt | 8%[59 µM] | 65% | 9%
COc1ccc(C)cc1NC(=O)Cc1ccc(NC(=O)N2CCCCc3ccccc32)cc1 | -24% | nt | nt | -1%[59 µM] | -6% | -27%
COc1cc(-c2cc(C(=O)Nc3ccc(O)cc3)c3ccccc3n2)cc(OC)c1OC | -2%[11.4 µM] | -22% | 1 | 14µM* | -19% | -39%
Nc1c(Cl)ncnc1N/N=C/c1ccnc2ccccc12 | 6%[57.1 µM] | 7% | -3 | ? | 9% | 5%
Cc1cccc(CNC(=O)CN2C(=O)CCCc3ccccc32)c1 | -7% | nt | nt | -9%[59 µM] | 25% | 1%
CN(C)CCNC(=O)CCCN1C(=O)c2cccnc2Oc2ccc(Cl)cc21 | 6% | nt | nt | -6%[59 µM] | 31% | -2%
